Laboratory results: PubChem BioAssay (Tox21)
Records with an inconclusive call do not appear. Calls of active or inactive are those of the source. Calls come from the whole dose curve; as a rule, active = well fitted cell-killing curve with a large enough effect in the repeat runs; inconclusive = weak or mixed curves, or effect the other way; inactive = no such curve, though single readings can be large or run the other way.

assay: qHTS assay to identify small molecule agonists of the RXR signaling pathway - cell viability counter screen (AID 1159529); details: RXR-alpha-bla HEK293T viability, CellTiter-Glo, 16 h; series mostly up to 76.8 µM; note: nearly all actives have a fitted effect of over 50% in size
From the text: National Center for Advancing Translational Sciences [NCATS]
NIH Chemical Genomics Center [NCGC]
U.S. Environmental Protection Agency [EPA]
National Institutes of Environmental Health Sciences [NIEHS]
National Toxicology Program [NTP]
U.S. Food and Drug Administration [FDA]
The Retinoid X receptor (RXR), a nuclear hormone receptor expressed in liver, spleen, placenta, epidermis, central nervous system. These receptors are able to form homo and heterodimers with other nuclear receptors and due to this heterodimerizing ability, RXR functions as master regulators producing diverse physiological effects. Three subtypes of RXR exist; alpha, beta and gamma. Retinoid X receptor alpha (RXR-alpha) has potential roles in metabolic signaling pathways, skin alopecia, dermal cysts, cardiac development, insulin sensitization etc. Therefore screening environmental chemicals on RXR-alpha signaling can be used for the studies focused on such therapeutic applications. For quantification of RXR-alpha ligands signaling, GeneBLAzer RXR alpha-UAS-bla HEK 293T (Life Technologies, Carlsbad, CA) cells containing a beta-lactamase reporter-gene under control of Retinoid X receptor-alpha response element were used to screen Tox21 10K library. The cytotoxicity of the Tox21 compound library against the RXR-alpha HEK 293T cell line was tested in parallel by measuring cell viability using CellTiter-Glo assay (Promega Corporation, Madison, WI) in the same wells.
Tox21 Assay Protocol Summary:
RXR-alpha HEK 293T cells were dispensed at 2,000 cells/6 uL of assay medium containing 2% charcoal-stripped FBS using a Multidrop Combi (ThermoFisher Scientific, Waltham, MA) dispenser. The assay was performed in black wall/clear-bottom 1536-well plates (Greiner Bio-One North America Inc. Monroe, NC). Tetraoctyl ammonium bromide was used as a positive control in the cytotoxicity screen. After the assay plates were incubated at 37 C and 5% CO2 for 5 hr, 23 nL of compounds dissolved in DMSO, positive control or DMSO only were transferred to the assay plate by a Pintool station (Kalypsys, San Diego, CA). The assay plates were incubated at 37 C and 5% CO2 for 16 hr. One uL of LiveBLAzer B/G FRET substrate (Life Technologies) was added using a Flying Reagent Dispenser (FRD) (Aurora Discovery, San Diego, CA) and the plates were incubated at room temperature for 2 hr. Fluorescence intensity (405 nm excitation, 460/530 nm emission) was measured using an Envision plate reader (PerkinElmer, Shelton, CT). For cytotoxicity, 4 uL/well of CellTiter-Glo reagent was added into the assay plates using an FRD. After 30 min incubation at room temperature, the luminescence intensity was measured using a ViewLux plate reader (PerkinElmer).

Row | Compound | outcome
1 | Cc1cccc(N)c1C | inactive
2 | CCCOC(=O)c1ccccc1C(=O)OCCC | inactive
3 | O=C(O)C1C(C(=O)O)C2(Cl)C(Cl)=C(Cl)C1(Cl)C2(Cl)Cl (stereo not given) | inactive
4 | CC(=O)C1CCOC1=O (stereo not given) | inactive
5 | Nc1cccc(Cl)c1 | inactive
6 | ClCCOCCCl | inactive
7 | N#CN=C(N)N | inactive
8 | C=CC(=O)OCCCCCC(C)C | inactive
9 | O=P1(NCCCl)OCCCN1CCCl (stereo not given) | inactive
10 | Sc1ccccc1 | inactive
11 | COc1cc(-c2ccc(N)c(OC)c2)ccc1N | inactive
12 | O=[N+]([O-])c1ccc(Cl)cc1 | inactive
13 | O=C(O)Cc1ccccc1 | inactive
14 | Cc1cccc(C)c1NC(=O)CN1CCCC1=O | inactive
15 | Cc1ccc(N)cc1 | inactive
16 | C/C=C/c1ccc2c(c1)OCO2 | inactive
17 | CCNc1nc(Cl)nc(NC(C)C)n1 | inactive
18 | CCCCCCCCCCCCCCCCCC(=O)O | inactive
19 | CNC(=O)O/N=C/C(C)(C)S(C)=O (stereo not given) | inactive
20 | C=CC#N | inactive

Row | Compound | outcome
21 | N#Cc1ccccn1 | inactive
22 | CC[N+](=O)[O-] | inactive
23 | C=CC(=O)OCC(CC)CCCC (stereo not given) | inactive
24 | CC(C)c1cccc(C(C)C)c1O | inactive
25 | Cl/C=C/Cl | inactive
26 | CC(=O)/C=C/c1ccccc1 | inactive
27 | CN(C)NC(=O)CCC(=O)O | inactive
28 | Cc1ccc(N=C=O)cc1N=C=O | inactive
29 | O=[N+]([O-])c1cc([As](=O)(O)O)ccc1O | inactive
30 | COP(=S)(OC)Oc1ccc(SC)c(C)c1 | inactive
31 | FC(F)(F)c1ccc(Cl)cc1 | inactive
32 | Cl[C@H]1OCCO[C@@H]1Cl | inactive
33 | Clc1cnc(Oc2ccc(Oc3ncc(Cl)cc3Cl)cc2)c(Cl)c1 | inactive
34 | CN(C)C(=O)Nc1cccc(C(F)(F)F)c1 | inactive
35 | Oc1ccc(Cl)cc1 | inactive
36 | OCC(O)CCl (stereo not given) | inactive
37 | O=C(O)COc1ccccc1 | inactive
38 | C=CCN=C=S | inactive
39 | C[C@H]1C(=O)O[C@@H]2CCN3CC=C(COC(=O)[C@](C)(O)[C@]1(C)O)[C@H]23 | inactive
40 | O=C(O)C(Br)Br | inactive
